Test results taken from PMC7819943, “Rice protein-binding microarrays: a tool to detect cis-acting elements near promoter regions in rice”.
Over roughly 35,000 sequences, “fluorescence intensity (a.u.)” has its median near 10,000; the highest 2% begin near 52,000. What follows is part of a selection rich in the highest values, with near analogues and random picks from the rest.

What follows are sequences tested against T1, OsWOX13 (Oryza sativa, UniProt Q5QMM3 1-267) (assay: protein-binding microarray (RPBM); PBS, 2% BSA, 51.3 ng/ul salmon testes DNA, 50 uM zinc acetate, 200 nM TF, 25 C, 1 h; high values mean tight binding). Details: protein: recombinant; tags: N-terminal polyhistidine and DsRed monomer fusion (pET32a); label: CyDye5-dUTP incorporated in the synthesized complementary strand; 3' TTTTT single-stranded linker to array surface; dsDNA, one strand shown.
T1 sequence: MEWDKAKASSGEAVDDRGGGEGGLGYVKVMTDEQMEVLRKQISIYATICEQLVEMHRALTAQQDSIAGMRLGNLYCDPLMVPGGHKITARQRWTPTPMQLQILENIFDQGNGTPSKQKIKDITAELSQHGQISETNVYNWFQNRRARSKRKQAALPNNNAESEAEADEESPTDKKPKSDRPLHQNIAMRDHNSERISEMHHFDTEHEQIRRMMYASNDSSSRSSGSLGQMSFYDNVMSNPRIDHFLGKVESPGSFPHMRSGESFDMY
Summary of the method: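 The binding signal is fluorescence intensity per array feature (arbitrary units). Readings came from an Axon 4000B scanner after a washed, 2% BSA-blocked, double-stranded custom Agilent array had been incubated for 1 h at 25 °C with 200 nM protein and 50 µM zinc acetate. The protein was a Ni–NTA-purified transcription factor fused N-terminally to polyhistidine and DsRed, expressed in E. coli BL21-CodonPlus.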
In the case of “GCATGTTGATTATACCAGTAAGTTTCACGCACGCACACCGCGGAGTCACCTAGTGCAG”, the binding signal is reported as 13000 fluorescence intensity (a.u.). With “ACATGTTAATTTTAACATTGACTAATAGTAAGTAGTGAGCCGGAGTCACCTAGTGCAG” the binding signal was 25000 fluorescence intensity (a.u.). For “AAAGGGATGAGATTGAAGCAATTCCCGTGACTAGAAAACGCGGAGTCACCTAGTGCAG”, the binding signal was 3320 fluorescence intensity (a.u.). In the case of “AAATTTAAATTTGAAGTTGATTTTAAGATATTTTCAACGTCGGAGTCACCTAGTGCAG”, the binding signal is reported as 21000 fluorescence intensity (a.u.). “TTAGTTTATACTCAATTAATCATTCGCTAATGGCTTACCTCGGAGTCACCTAGTGCAG” was tested, and the binding signal was 5920 fluorescence intensity (a.u.). In the case of “ACTGATAGAATTAGCTCTATGCATAATGCATGGCTGTCTCCGGAGTCACCTAGTGCAG”, the binding signal is reported as 34300 fluorescence intensity (a.u.). With “AAAGATTGAAACTCTGAACATTTAGGACAACGAACATCATCGGAGTCACCTAGTGCAG” the binding signal was 14000 fluorescence intensity (a.u.). “CAAACAAGCCAGCTCAATCAATCATCGAGCTAGCTGAGCTCGGAGTCACCTAGTGCAG” was tested, and the binding signal was 8080 fluorescence intensity (a.u.). “CTCTGTAACTATATAATTTCGTGCCAGATCGAAACTATGTCGGAGTCACCTAGTGCAG” was tested, and the binding signal was 4040 fluorescence intensity (a.u.). With “GGTGTGTTTATAATTAATATACAGATTGTGTCACATTGTTCGGAGTCACCTAGTGCAG” the binding signal was 8600 fluorescence intensity (a.u.). In the case of “TTATATTAATTGGCTATTAGATTAGCTATAGATAAATTGGCGGAGTCACCTAGTGCAG”, the binding signal is reported as 60400 fluorescence intensity (a.u.). With “TATATATGAGCTATTAGATTGGCTATGGATGAATTGGAGCCGGAGTCACCTAGTGCAG” the binding signal was 4900 fluorescence intensity (a.u.). In the case of “AGATAATTAAGTATTTTACGTAAAATAAGATAGTATTAATCGGAGTCACCTAGTGCAG”, the binding signal is reported as 5240 fluorescence intensity (a.u.). For “ATATTTGATTAGATCGGTAATGGATGGCTATAACGTATGCCGGAGTCACCTAGTGCAG”, the binding signal was 58500 fluorescence intensity (a.u.). For “CAACTATTATATAAATTGGCTATTATATTAGCTATAGATGCGGAGTCACCTAGTGCAG”, the binding signal was 11400 fluorescence intensity (a.u.). In the case of “AATAAAATAATAATTATATAATTTTAGTAAGATAATTGAACGGAGTCACCTAGTGCAG”, the binding signal is reported as 19200 fluorescence intensity (a.u.). With “GATAAATTGACAATATTACCAAAATTTTAGTAAGATTGGCCGGAGTCACCTAGTGCAG” the binding signal was 64900 fluorescence intensity (a.u.). With “TTTATGATTATATTCGTAATGCTACATAATTTGATATGATCGGAGTCACCTAGTGCAG” the binding signal was 28100 fluorescence intensity (a.u.). With “GTCAATCATTGTTCTATGAGCTAGATGATAAAGATGACAACGGAGTCACCTAGTGCAG” the binding signal was 8180 fluorescence intensity (a.u.). In the case of “ATGATTGATCGATCATCAAGCTAAAGATAATGCTATGCAACGGAGTCACCTAGTGCAG”, the binding signal is reported as 55100 fluorescence intensity (a.u.). In the case of “GAGCTATTAGATTGGCTATAGATAAATTAGAGCTAGTAGTCGGAGTCACCTAGTGCAG”, the binding signal is reported as 31600 fluorescence intensity (a.u.). “TCAAGCTGCTAATCAATTGATATCAACTATATTATGGAAACGGAGTCACCTAGTGCAG” was tested, and the binding signal was 14600 fluorescence intensity (a.u.). For “ATCACACCCTAAATTGACTGTATTTGTGCTGAATTTTACACGGAGTCACCTAGTGCAG”, the binding signal was 12300 fluorescence intensity (a.u.). “CAGCCGGATTGATTGCGTAGCTGTGTGCAAGGCTGGGCGACGGAGTCACCTAGTGCAG” was tested, and the binding signal was 35900 fluorescence intensity (a.u.). “TGGTTAATTTAGCTTCTCCCCTTTCTCGTGTCCTTAGATTCGGAGTCACCTAGTGCAG” was tested, and the binding signal was 10200 fluorescence intensity (a.u.). “ATAAAATTAAAGTAAATGTGATACAAACGTGGCATGTTTGCGGAGTCACCTAGTGCAG” was tested, and the binding signal was 8490 fluorescence intensity (a.u.). For “AGACTAATTGAAGCTAGGATATATGATGCAAGGAGAGAGGCGGAGTCACCTAGTGCAG”, the binding signal was 29500 fluorescence intensity (a.u.). “ACCTTAAATTTGTAGTTGATTTTAGGGTTTTCTCATTGAACGGAGTCACCTAGTGCAG” was tested, and the binding signal was 27700 fluorescence intensity (a.u.). In the case of “ATAATAGATTTGGTCAAAATTTATCGAAAACCGATCGAAACGGAGTCACCTAGTGCAG”, the binding signal is reported as 13200 fluorescence intensity (a.u.). In the case of “AAATTAAATAACATGTGATTATGGCATACTGTAAGTAGTACGGAGTCACCTAGTGCAG”, the binding signal is reported as 12000 fluorescence intensity (a.u.). “ACCAAATTAATTTATTAAACATAAAATTGAATATATTTTGCGGAGTCACCTAGTGCAG” was tested, and the binding signal was 46500 fluorescence intensity (a.u.). With “ATAAATGGGCTATTAGATTGACTATAAATGATTTGGAGCCCGGAGTCACCTAGTGCAG” the binding signal was 57100 fluorescence intensity (a.u.). With “TATGAATTGGCTATTAAATTGACTATAAATGATTTAGAGCCGGAGTCACCTAGTGCAG” the binding signal was 37200 fluorescence intensity (a.u.). With “ATGGACTATTAAATTGACTATAAATGATTTGGAGCTAGTACGGAGTCACCTAGTGCAG” the binding signal was 22200 fluorescence intensity (a.u.). For “GAGACCATATCATTGATAGATACATGCATGCATCCTACTACGGAGTCACCTAGTGCAG”, the binding signal was 7660 fluorescence intensity (a.u.). For “AAGACTAAAGGCTCAATTGATTGGACGGGAGATATGAAAACGGAGTCACCTAGTGCAG”, the binding signal was 9490 fluorescence intensity (a.u.). With “ATATGATATTTGTCCATCTTAATTGCTTATAAGCTGTATACGGAGTCACCTAGTGCAG” the binding signal was 5090 fluorescence intensity (a.u.). For “TTGTTGATAACCGATAATTTGGTAAATTATTGATTTTATTCGGAGTCACCTAGTGCAG”, the binding signal was 19900 fluorescence intensity (a.u.). “GTCCGTAATTGATCATATTTATCATTTAAATTACTCAGTGCGGAGTCACCTAGTGCAG” was tested, and the binding signal was 61900 fluorescence intensity (a.u.). With “GGCCAGTAATTAACCATATTTATCATTTAAACTACTCAGTCGGAGTCACCTAGTGCAG” the binding signal was 9040 fluorescence intensity (a.u.). For “ACCGTAACCTGATTGATAATTTACTGATTTACTCATTGTTCGGAGTCACCTAGTGCAG”, the binding signal was 64700 fluorescence intensity (a.u.). In the case of “ATTGCTGATTGTCTGTTCTTTTACTTGACATAACCTGAATCGGAGTCACCTAGTGCAG”, the binding signal is reported as 30100 fluorescence intensity (a.u.). With “GTAATTGACAACTGACAACCGACAGTTATTGACTCATTCCCGGAGTCACCTAGTGCAG” the binding signal was 54900 fluorescence intensity (a.u.). For “TAATAAATTTGACTAGTTATTCAACTTTGACATAAAATCCCGGAGTCACCTAGTGCAG”, the binding signal was 11500 fluorescence intensity (a.u.).
